The values that follow come from PubChem BioAssay (NCATS).

SMILES strings stand for the structures. Records with an inconclusive call do not appear. Calls of active or inactive are those of the source. Calls follow the shape of the dose curve; as a rule, active = well fitted inhibition curve with a large enough effect; inconclusive = small, poorly fitted or top-dose-only effect; inactive = flat fitted curve, though single readings scatter.

The first test deals with HACAT. The experiment in a line: qHTS assay to identify novel small-molecules to repurpose for Merkel cell carcinoma treatment (AID 1296009). Also: nearly all actives have a fitted effect of over 60% in size. The conditions noted are these: MCC and control cell lines, CellTiter-Glo viability, 72 h; at 44.8 µM (top of the series) unless noted. The method, boiled down:
(§1)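 Cell viability measured by CellTiter-Glo following 72 hr compound treatment at 37 degree celsius, with NPC and MIPE libraries tested in 8- and 11-point concentration series.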
Background: Quantitative high-throughput screening tests each substance at several concentrations.
With `O=[N+]([O-])c1cc(Cl)ccc1S(=O)(=O)N1CCN(Cc2ccccc2)CC1`, the call was inactive. On the same count and under the same terms, to `CC1(C)C[C@H](O)C[C@@]2(C)[C@H]1[C@H](O)C=C1COC(=O)[C@@]12O` belongs “inactive”; to `CC(=O)N[C@H]1[C@H](O[C@H]2CC[C@]3(C)C4CC=C5[C@@H]6CC(C)(C)CC[C@]6(C(=O)O)[C@H](O)C[C@@]5(C)[C@]4(C)CC[C@H]3C2(C)C)O[C@H](CO)[C@@H](O)[C@@H]1O` (stereo partly drawn), “inactive [at 17.4 µM]”.

Take `CN[C@H](CNC(=O)N1CCC[C@@H]([C@@H](OCCNC(=O)OC)c2cccc(Cl)c2)C1)C[C@H]1CCCOC1`: the compound was classed as inactive.

On to `COc1ccc(CC(=O)NCc2ccccc2-c2ccccc2C(=O)NCCc2cccnc2)cc1`, for which the compound was classed as inactive.

In the case of `COc1ccc(Oc2c(Cl)cnn(C3c4ccccc4-c4ccccc43)c2=O)cc1`, the compound was classed as inactive. On the same count and under the same terms, to `COCCN1CCC(C(=O)NO)(S(=O)(=O)c2ccc(Oc3ccc(OC(F)(F)F)cc3)cc2)CC1` belongs “inactive”; to `CC(=O)O[C@@H]1[C@H](O[C@@H]2OC[C@](O)(CO)[C@H]2O)[C@@H](O[C@@H]2O[C@@H](C)[C@H](O)[C@@H](O[C@@H]3O[C@H](CO)[C@@H](O)[C@H](O)[C@H]3O)[C@H]2O)[C@H](OC(=O)[C@]23CCC(C)(C)C[C@H]2C2=CCC4[C@@]5(C)C[C@H](O)[C@H](O[C@@H]6O[C@H](C(=O)O)[C@@H](O)[C@H](O)[C@H]6O)[C@@](C)(C(=O)O)C5CC[C@@]4(C)[C@]2(C)CC3)O[C@@H]1C` (stereo partly drawn), “inactive [at 9.27 µM]”; to `COC(=O)c1ccccc1O[C@@H]1O[C@H](CO[C@@H]2OC[C@@H](O)[C@H](O)[C@H]2O)[C@@H](O)[C@H](O)[C@H]1O`, “inactive [at 17.4 µM]”.

Consider `C[C@H](O)C(O)(C(=O)OCc1ccccc1NC(=O)CCC(N)C(=O)O)[C@H](C)O` (stereo partly drawn), for which the outcome was “inactive [at 17.4 µM]”.

The next test concerns NIH3T3. The description is as above. Conditions: MCC and control cell lines, CellTiter-Glo viability, 72 h; at 44.8 µM (top of the series) unless noted. The method, boiled down: as §1
As to `COc1cccc(OC)c1-c1ccc(C[C@H](NC(=O)c2c(Cl)cccc2Cl)C(=O)O)cc1`, the compound was called inactive. Take `Nc1ncnc2c1c(COc1cccc(Cl)c1)nn2C1CCOCC1`: the compound was called inactive. With `C=C1CC/C=C(/C(=O)O)CCC2C1CC2(C)C` (stereo not drawn), the result was inactive. Still for that read-out and setting: to `COC(=O)C1=CO[C@@H](O[C@@H]2O[C@H](CO)[C@@H](O)[C@H](O)[C@H]2O)[C@@H]2[C@@H](C)[C@@H](O)C(O)[C@H]12` (stereo partly drawn) belongs “inactive [at 17.4 µM]”; to `C=C1C(=O)O[C@@H]2CC(C)=C([C@@H](C)CCCOC(C)=O)[C@@H](O)[C@H]12`, “inactive”; to `O=C(C[C@@H]1C(C(=O)O)=CO[C@@H](O[C@@H]2O[C@H](CO)[C@@H](O)[C@H](O)[C@H]2O)/C1=C\CO)OCCc1ccc(O)c(O)c1`, “inactive [at 17.4 µM]”. For the compound `C/C1=C\CC(C)(C)/C=C/C/C(C(=O)O)=C/CC1`, the outcome was inactive. With `OC[C@H]1O[C@@H](OCc2ccccc2)[C@H](O[C@@H]2OC[C@@H](O)[C@H](O)[C@H]2O)[C@@H](O)[C@@H]1O`, the outcome is “inactive [at 17.4 µM]”. Same read-out and setting: to `COc1cc(/C=C/C(=O)O)ccc1O[C@@H]1O[C@H](CO)[C@@H](O)[C@H](O)[C@H]1O[C@@H]1OC[C@](O)(CO)[C@H]1O` belongs “inactive [at 17.4 µM]”; to `COC(=O)C1(C)CCCC2(C)c3ccc(C(C)C)cc3C(O)C(O)C12` (stereo not drawn), “inactive”. The same measure, in the same setting: to `O=C(O)CC(CCc1ccccc1)OC1OC(CO)C(O)C(O)C1O` (stereo not drawn) belongs “inactive”; to `CC1=C[C@@H]2[C@H]3[C@@H]4O[C@@](C)(CC[C@H]4O)[C@H]3CC(=O)[C@]23C(=O)N[C@@H](CC(C)C)[C@@H]3[C@@H]1C`, “inactive”. On the same count and under the same terms, to `COc1ccc(/C=C/C(=O)O[C@@H]2[C@@H](O[C@@H]3O[C@H](CO)[C@@H](O)[C@H](O)[C@H]3O)[C@@H](O)[C@H](O[C@H]3C4C=CO[C@@H](O[C@@H]5O[C@H](CO)[C@@H](O)[C@H](O)[C@H]5O)C4[C@@]4(CO)O[C@@H]34)O[C@H]2C)cc1` (stereo partly drawn) belongs “inactive [at 9.27 µM]”.

For the compound `NCCCCN(Cc1nc2ccccc2[nH]1)[C@H]1CCCc2cccnc21`, the outcome was “inactive [at 17.4 µM]”. Still for that read-out and setting: to `COc1cc(/C=C/C(=O)OC[C@H]2O[C@@H](OC3CC(C)=C(C(=O)O)C(C)(C)C3)[C@H](O)[C@@H](O)[C@@H]2O)cc(OC)c1O` (stereo partly drawn) belongs “inactive [at 17.4 µM]”; to `CC1CCC2(NC1)OC1C(O)C3C4CCC5CC(O[C@@H]6O[C@H](CO)[C@@H](O)[C@H](O)[C@H]6O[C@@H]6O[C@@H](C)[C@H](O)[C@@H](O)[C@H]6O)CCC5(C)C4CCC3(C)C1C2C` (stereo partly drawn), “inactive [at 17.4 µM]”. On the same count and under the same terms, to `O=C(O)CCc1c(C(=O)O)[nH]c2cc(Cl)cc(Cl)c12` belongs “inactive [at 17.4 µM]”; to `C=C(C(=O)OC)[C@]12O[C@@](C)(CC[C@@]3(O)/C(=C\C)C(=O)O[C@]3(C)C[C@@H]1OC(=O)C(CO)CN1CCCC1C(=O)O)CC2=O` (stereo partly drawn), “inactive [at 17.4 µM]”. Consider `CC(C)c1cc2c(c(O)c1O)[C@@]13CCCC(C)(C)C1[C@@H](O)[C@@H]2OC3=O` (stereo partly drawn), for which the compound was called inactive. The same measure, in the same setting: to `CC1CC(O)/C=C/C(O)/C=C\C(=O)O1` (stereo not drawn) belongs “inactive [at 92 µM]”. The same measure, in the same setting: to `C=C1C(=O)O[C@@H]2C[C@]3(C)[C@@H](CCC(C)=O)[C@@H]3C[C@H]12` belongs “inactive”; to `C/C(=C\C(=O)C[C@@]12C(=O)O[C@]3(C)CC[C@H]1C[C@H]23)C(N)=O`, “inactive”; to `C=C(COC(=O)CC(C)C)C1Cc2cc(C(C)=O)ccc2O1` (stereo not drawn), “inactive”. On the same count and under the same terms, to `CN(C)CCC[C@]1(c2ccc(F)cc2)OCc2cc(C#N)ccc21` belongs “inactive”; to `C=C1C(OC(C)=O)[C@@]23CCC4[C@](C)(C(=O)O)CCC[C@@]4(C)[C@]2(O)CC[C@H]1C3` (stereo partly drawn), “inactive”; to `CC(=O)OC1C(CO)OC(O[C@H]2[C@H](OC(=O)[C@]34CCC(C)(C)C[C@H]3C3=CCC5[C@@]6(C)CC[C@H](O[C@@H]7O[C@H](C(=O)O)[C@@H](O)[C@H](O[C@@H]8OC[C@@H](O)[C@H](O)[C@H]8O)[C@H]7O[C@@H]7O[C@H](CO)[C@H](O)[C@H](O)[C@H]7O)[C@@](C)(C=O)C6CC[C@@]5(C)[C@]3(C)C[C@H]4O)O[C@H](C)[C@H](OC3OC(C)C(OC4OCC(O)C(O)C4O)C(O)C3O)[C@@H]2O)C(O)C1O` (stereo partly drawn), “inactive [at 9.27 µM]”. Turning to `O=C(O)c1cc(C(F)(F)F)ccc1N1CC[C@H](OCc2ccccn2)C1`, the outcome was inactive.

On to `C/C(=C\CCC(C)(C)O)CCO[C@@H]1O[C@H](CO[C@@H]2O[C@@H](C)[C@H](O)[C@@H](O)[C@H]2O)[C@@H](O)[C@H](O)[C@H]1O`, for which the outcome is “inactive [at 17.4 µM]”. As to `O=[N+]([O-])c1cc(Cl)ccc1S(=O)(=O)N1CCN(Cc2ccccc2)CC1`, the call was inactive. For the compound `CC1(C)C[C@H](O)C[C@@]2(C)[C@H]1[C@H](O)C=C1COC(=O)[C@@]12O`, the result was inactive. For `CC(=O)N[C@H]1[C@H](O[C@H]2CC[C@]3(C)C4CC=C5[C@@H]6CC(C)(C)CC[C@]6(C(=O)O)[C@H](O)C[C@@]5(C)[C@]4(C)CC[C@H]3C2(C)C)O[C@H](CO)[C@@H](O)[C@@H]1O` (stereo partly drawn), the outcome was “inactive [at 17.4 µM]”.

Take `CN[C@H](CNC(=O)N1CCC[C@@H]([C@@H](OCCNC(=O)OC)c2cccc(Cl)c2)C1)C[C@H]1CCCOC1`: the outcome was inactive. On the same count and under the same terms, to `COc1ccc(CC(=O)NCc2ccccc2-c2ccccc2C(=O)NCCc2cccnc2)cc1` belongs “inactive”; to `COc1ccc(Oc2c(Cl)cnn(C3c4ccccc4-c4ccccc43)c2=O)cc1`, “inactive”. The same measure, in the same setting: to `COCCN1CCC(C(=O)NO)(S(=O)(=O)c2ccc(Oc3ccc(OC(F)(F)F)cc3)cc2)CC1` belongs “inactive”. Same read-out and setting: to `CC(=O)O[C@@H]1[C@H](O[C@@H]2OC[C@](O)(CO)[C@H]2O)[C@@H](O[C@@H]2O[C@@H](C)[C@H](O)[C@@H](O[C@@H]3O[C@H](CO)[C@@H](O)[C@H](O)[C@H]3O)[C@H]2O)[C@H](OC(=O)[C@]23CCC(C)(C)C[C@H]2C2=CCC4[C@@]5(C)C[C@H](O)[C@H](O[C@@H]6O[C@H](C(=O)O)[C@@H](O)[C@H](O)[C@H]6O)[C@@](C)(C(=O)O)C5CC[C@@]4(C)[C@]2(C)CC3)O[C@@H]1C` (stereo partly drawn) belongs “inactive [at 9.27 µM]”. As to `COC(=O)c1ccccc1O[C@@H]1O[C@H](CO[C@@H]2OC[C@@H](O)[C@H](O)[C@H]2O)[C@@H](O)[C@H](O)[C@H]1O`, the outcome is “inactive [at 17.4 µM]”. Still for that read-out and setting: to `C[C@H](O)C(O)(C(=O)OCc1ccccc1NC(=O)CCC(N)C(=O)O)[C@H](C)O` (stereo partly drawn) belongs “inactive [at 17.4 µM]”.
